According to the supplement of paper PMC8728848:
The sample as a whole holds a higher share of the strongest signals than the screen did.

Key:
Experiment in all cases: glycan array binding signal (z-score within array); higher = stronger binding
Settings in all cases: glycan notation: IUPAC condensed, linker removed
[1] = target: Gal(b1-4)GlcNAc(b1-3)Gal(b1-4)GlcNAc(b1-3)Gal(b1-4)GlcNAc(b1-3)Gal(b1-4)GlcNAc(b1-3)Gal(b1-4)GlcNAc(b1-2)Man(a1-3)[Gal(b1-4)GlcNAc(b1-3)Gal(b1-4)GlcNAc(b1-3)Gal(b1-4)GlcNAc(b1-3)Gal(b1-4)GlcNAc(b1-3)Gal(b1-4)GlcNAc(b1-2)Man(a1-6)]Man(b1-4)GlcNAc(b1-4)GlcNAc
Summary of the method: (§1)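 The binding signal is a Z-score computed within each array. Data were drawn from 3228 arrays in the Consortium for Functional Glycomics database, restricted to those with a known protein sequence. Scores were averaged over arrays of the same protein sequence at different concentrations or buffers, and over linkers, and negative values can be taken as non-binding.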

Gal(b1-6)Gal = target: Gal(b1-6)Gal
Summary of the method: as §1

Gal6S(b1-4)Glc6S = target: Gal6S(b1-4)Glc6S
Summary of the method: as §1

GalNAc(b1-3)GalNAc = target: GalNAc(b1-3)GalNAc
Summary of the method: as §1

GalNAc(b1-4)GlcNAc = target: GalNAc(b1-4)GlcNAc
Summary of the method: as §1

GalNAc(b1-6)GalNAc = target: GalNAc(b1-6)GalNAc
Summary of the method: as §1

GalNAc3S(b1-4)GlcNAc = target: GalNAc3S(b1-4)GlcNAc
Summary of the method: as §1

Glc(b1-6)Glc = target: Glc(b1-6)Glc
Summary of the method: as §1

GlcA(b1-3)GlcNAc = target: GlcA(b1-3)GlcNAc
Summary of the method: as §1

GlcNAc(b1-3)Gal = target: GlcNAc(b1-3)Gal
Summary of the method: as §1

GlcNAc(b1-3)Gal(b1-4)Glc = target: GlcNAc(b1-3)Gal(b1-4)Glc
Summary of the method: as §1

[2] = target: GlcNAc(b1-3)Gal(b1-4)GlcNAc(b1-3)Gal(b1-4)GlcNAc(b1-2)Man(a1-3)[GlcNAc(b1-3)Gal(b1-4)GlcNAc(b1-3)Gal(b1-4)GlcNAc(b1-2)Man(a1-6)]Man(b1-4)GlcNAc(b1-4)GlcNAc
Summary of the method: as §1

[3] = target: GlcNAc(b1-3)[GlcNAc(b1-4)][GlcNAc(b1-6)]GlcNAc
Summary of the method: as §1

[4] = target: Man(a1-2)Man(a1-6)[Man(a1-3)]Man(a1-6)[Man(a1-2)Man(a1-2)Man(a1-3)]Man
Summary of the method: as §1

[5] = target: Man(a1-2)Man(a1-6)[Man(a1-3)]Man(a1-6)[Man(a1-2)Man(a1-2)Man(a1-3)]Man(b1-4)GlcNAc(b1-4)GlcNAc
Summary of the method: as §1

Neu5Ac(a2-3)Gal = target: Neu5Ac(a2-3)Gal
Summary of the method: as §1

[6] = target: Neu5Ac(a2-3)Gal(b1-3)GalNAc(b1-3)Gal(a1-4)Gal(b1-4)Glc
Summary of the method: as §1

[7] = target: Neu5Ac(a2-3)Gal(b1-3)GlcNAc(b1-2)Man(a1-3)[GlcNAc(b1-4)][Neu5Ac(a2-3)Gal(b1-3)GlcNAc(b1-2)Man(a1-6)]Man(b1-4)GlcNAc(b1-4)GlcNAc
Summary of the method: as §1

[8] = target: Neu5Ac(a2-3)Gal(b1-4)GlcNAc(b1-2)Man(a1-3)[Neu5Ac(a2-3)Gal(b1-4)GlcNAc(b1-2)Man(a1-6)]Man(b1-4)GlcNAc(b1-4)GlcNAc
Summary of the method: as §1

[9] = target: Neu5Ac(a2-3)Gal(b1-4)GlcNAc(b1-2)Man(a1-3)[Neu5Ac(a2-3)Gal(b1-4)GlcNAc(b1-2)Man(a1-6)]Man(b1-4)GlcNAc(b1-4)[Fuc(a1-6)]GlcNAc
Summary of the method: as §1

[10] = target: Neu5Ac(a2-3)Gal(b1-4)GlcNAc(b1-3)Gal(b1-4)GlcNAc(b1-3)[Neu5Ac(a2-3)Gal(b1-4)GlcNAc(b1-3)Gal(b1-4)GlcNAc(b1-6)]GalNAc
Summary of the method: as §1

[11] = target: Neu5Ac(a2-3)Gal(b1-4)GlcNAc(b1-3)Gal(b1-4)GlcNAc(b1-6)[Gal(b1-3)]GalNAc
Summary of the method: as §1

[12] = target: Neu5Ac(a2-3)Gal(b1-4)[Fuc(a1-3)]GlcNAc(b1-6)[Gal(b1-3)]GalNAc
Summary of the method: as §1

[13] = target: Neu5Ac(a2-3)Gal6S(b1-4)GlcNAc
Summary of the method: as §1

[14] = target: Neu5Ac(a2-3)[GalNAc(b1-4)]Gal(b1-4)GlcNAc
Summary of the method: as §1

[15] = target: Neu5Ac(a2-6)Gal(b1-4)GlcNAc(b1-2)Man(a1-3)[GlcNAc(b1-2)Man(a1-6)]Man(b1-4)GlcNAc(b1-4)GlcNAc
Summary of the method: as §1

[16] = target: Neu5Ac(a2-6)Gal(b1-4)GlcNAc(b1-3)Gal(b1-4)GlcNAc(b1-3)Gal(b1-4)GlcNAc
Summary of the method: as §1

[17] = target: Neu5Ac(a2-6)Gal(b1-4)GlcNAc(b1-3)Gal(b1-4)GlcNAc(b1-3)[Neu5Ac(a2-6)Gal(b1-4)GlcNAc(b1-3)Gal(b1-4)GlcNAc(b1-6)]GalNAc
Summary of the method: as §1

[18] = target: Neu5Ac(a2-6)Gal(b1-4)GlcNAc6S
Summary of the method: as §1

[19] = target: Neu5Ac(a2-6)GalNAc(b1-4)GlcNAc
Summary of the method: as §1

[20] = target: Neu5Ac(a2-6)GalNAc(b1-4)GlcNAc6S
Summary of the method: as §1

[21] = target: Neu5Ac(a2-8)Neu5Gc(a2-3)Gal(b1-4)GlcNAc
Summary of the method: as §1

B1: Clec12b (Mus musculus), Q149M0 (protein)
chain: MSDEVTYATLMLQDSARVRGNQDGNNLRKEGHPAQSSLWRGAALSLMTLCLVLVTGLVTLATMFLQVSNDINSDSEKLSQLQKSIHPQQDNLSESLNSSRKSLTEESLQSQISALLERQEQMATKLCKEFLIHASDHKCNPCPKTWQWYGNSCYYFSINEEKSWSDSRKDCIDKNATLVKIDSTEERDLLQSQLSLTFSFFWLGLSWNSSGRNWLWEDGSFPPPTLFSDKELASFNGSRDCAYFERGNIYASRCSAEIPWICEKTASLVKTEDLD
glycan array binding signal (z-score) [1]: 0.028
glycan array binding signal (z-score) (Gal(b1-6)Gal): -0.5
glycan array binding signal (z-score) (Gal6S(b1-4)Glc6S): 1.24
glycan array binding signal (z-score) (GalNAc(b1-3)GalNAc): -0.125
glycan array binding signal (z-score) (GalNAc(b1-4)GlcNAc): 0.301
glycan array binding signal (z-score) (GalNAc(b1-6)GalNAc): 1.14
glycan array binding signal (z-score) (GalNAc3S(b1-4)GlcNAc): -0.691
glycan array binding signal (z-score) (Glc(b1-6)Glc): -0.441
glycan array binding signal (z-score) (GlcA(b1-3)GlcNAc): -0.05
glycan array binding signal (z-score) (GlcNAc(b1-3)Gal): -0.39
glycan array binding signal (z-score) (GlcNAc(b1-3)Gal(b1-4)Glc): 2.54
glycan array binding signal (z-score) [2]: -0.27
glycan array binding signal (z-score) [3]: -0.245
glycan array binding signal (z-score) [4]: -0.526
glycan array binding signal (z-score) [5]: -0.428
glycan array binding signal (z-score) (Neu5Ac(a2-3)Gal): -0.719
glycan array binding signal (z-score) [6]: -0.593
glycan array binding signal (z-score) [7]: -0.101
glycan array binding signal (z-score) [8]: -0.716
glycan array binding signal (z-score) [9]: 11.9
glycan array binding signal (z-score) [10]: -0.513
glycan array binding signal (z-score) [11]: -0.721
glycan array binding signal (z-score) [12]: 2.54
glycan array binding signal (z-score) [13]: -0.451
glycan array binding signal (z-score) [14]: -0.538
glycan array binding signal (z-score) [15]: -0.701
glycan array binding signal (z-score) [16]: -0.719
glycan array binding signal (z-score) [17]: -0.419
glycan array binding signal (z-score) [18]: 0.459
glycan array binding signal (z-score) [19]: -0.692
glycan array binding signal (z-score) [20]: -0.524
glycan array binding signal (z-score) [21]: -0.719
